Bioassay records as filed in PubChem BioAssay.
FBW7 activator – activators of human E3 ligase FBW7 | Q969H0 | actives 0.13% (n = 650,000) | AlphaScreen FBW7–phospho-cyclin E peptide binding, activator screen | AID 1259310 | normalized activity (activation), % at 26.1 µM; in the data active means normalized activity above about 1.9%;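 further: purified mutant Fbw7 with reduced substrate affinity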
TEAD-YAP inh – TEAD-YAP interaction inhibition; inhibition, % at 9.12 µM; HEK-TIYL cells, TEAD-Gal4/YAP UAS-luciferase luminescence; actives 1.4% (n = 640,000); AID 1259422; in the data active means inhibition above about 32%;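 further: 0% = median of test compound wells and 100% = reference inhibitor wells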
GPR151 activ – human GPR151 activation. Q8TDV0. PathHunter beta-arrestin GPR151 cells, luminescence. activation, % at 11.2 µM. actives 1% (n = 650,000). AID 1508602; in the data active means activation above about 4.9%;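 further: 0% = median of compound wells and 100% = cells with positive control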
Target sequence (Q8TDV0 whole entry, looked up): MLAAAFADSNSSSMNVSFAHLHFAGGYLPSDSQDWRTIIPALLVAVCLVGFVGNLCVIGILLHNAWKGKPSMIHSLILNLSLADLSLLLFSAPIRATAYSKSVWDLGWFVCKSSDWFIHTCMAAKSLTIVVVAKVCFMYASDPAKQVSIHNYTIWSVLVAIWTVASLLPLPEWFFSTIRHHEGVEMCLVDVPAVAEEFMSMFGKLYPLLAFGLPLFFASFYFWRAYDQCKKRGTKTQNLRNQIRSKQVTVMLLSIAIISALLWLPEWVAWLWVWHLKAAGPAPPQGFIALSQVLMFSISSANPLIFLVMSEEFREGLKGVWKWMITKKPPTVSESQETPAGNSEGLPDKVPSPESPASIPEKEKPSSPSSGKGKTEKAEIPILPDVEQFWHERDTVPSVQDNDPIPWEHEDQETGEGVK
MITF primary – human MITF inhibition, primary screen | AlphaScreen MITF homodimerization, bead proximity signal | actives 0.91% (n = 650,000) | inhibition, % at 2.6 µM | O75030; in the data active means inhibition above about 50%;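 further: 0% = vehicle wells with protein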
GPR151 conf act – confirmation of human GPR151 activators. shares compounds with GPR151 activ. GPR151 PathHunter beta-arrestin cells, luminescence, 90 min; % of EA-reagent control over plate median. activation, % at 11.2 µM. 6,700 tested, under 10 active. AID 1508609;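 active means mean percent activation across replicates above the confirmation screen cutoff of 4.91%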
GPR119 ag – counter-screen for GPR151 activators: effect on human GPR119 | shares compounds with GPR151 activ | GPR119 PathHunter beta-arrestin cells, luminescence, 90 min; 0 = compound-well median, 100 = enzyme-acceptor control | activation, % at 11.2 µM | actives 0.3% (n = 6,700);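 active means mean percent activation in the counterscreen above 29.09%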;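 further: counterscreen on off-target GPR119 to flag nonselective hits from the GPR151 activator screen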
Numbers without * were called inactive; nt = not tested or not shown. Rows were chosen to be rich in hits. Some 3.5% of all compounds tested hit in one or more screens of this group.

SMILES | FBW7 activator | TEAD-YAP inh | GPR151 activ | MITF primary | GPR151 conf act | GPR119 ag
Cc1c(NC(=O)CSC2CCCCC2)c(=O)n(-c2ccccc2)n1C | 0 | 11 | 2 | 3 | nt | nt
CCOc1cc(C2NC(=O)NC(C)=C2C(=O)Nc2ccccc2)ccc1OCc1ccccc1 (stereo not drawn) | 0 | 6 | 2 | 6 | nt | nt
Cc1cc(C)n2nc(SCC(=O)Nc3c(C)nn(-c4ccccc4)c3C)nc2n1 | 0 | -9 | 5.4* | -3 | 2 | 2
CCCN1CCN(C(=S)NCCc2ccc(OC)c(OC)c2)CC1 | 0 | 1 | 5.5* | 5 | 0 | -4
CCOCCOC(=O)c1[nH]c2c(c1C)C(=O)CC(c1ccc(OCC)cc1)C2 (stereo not drawn) | 0 | 6 | 0 | 4 | nt | nt
CCC1=NN(C(=O)Cc2ccccc2)C(O)(c2ccccc2)C1 (stereo not drawn) | 0 | -5 | 6.9* | 6 | 0 | 7
Cc1cnc(N2CCOCC2)nc1Nc1ccc(Oc2ccccc2)cc1 | 0 | -17 | 6.6* | -3 | -1 | -1
CCOC(=O)C1=C(C)N=c2s/c(=C\c3cn(Cc4ccccc4Cl)c4ccccc34)c(=O)n2C1c1ccc(C(C)C)cc1 (stereo not drawn) | 0 | 0 | 0 | -31 | nt | nt
COc1cc(Nc2cc(-c3ccc(C(=O)N4CCN(C)CC4)cc3)nc(N)n2)cc(OC)c1OC | 0 | 8 | 3 | -7 | nt | nt
C/C(=N\NC(=O)COc1ccccc1)c1cccc([N+](=O)[O-])c1 | 0 | 0 | 2 | -5 | nt | nt
CC(C)C(=O)Nc1nnc(S(=O)(=O)N(C)c2ccc(Cl)cc2)s1 | 0 | 12 | 5.8* | 2 | -1 | -4
CCCCNC(=O)c1cnn2c(C)c(Cc3ccc(F)cc3)c(C)nc12 | 0 | -3 | 8.3* | -4 | 1 | 14
Cc1ccc([N+](=O)[O-])c(OCCOCCN2CCc3ccccc3C2)c1 | 0 | 11 | 5.7* | -2 | 1 | -4
Cc1cc(OC(C)C(=O)NNC(=O)Nc2cccc(Cl)c2Cl)ccc1[N+](=O)[O-] (stereo not drawn) | 0 | -6 | 6.1* | 19 | 0 | 4
COc1ccc(CNC(=O)N2CCCC(c3nnc(-c4ccccc4F)s3)C2)cc1 (stereo not drawn) | 0 | -23 | 0 | 12 | nt | nt
Cc1ccc(C(C)C)cc1OCCOCCNCCN(C)C | 0 | 12 | 5.1* | -19 | -1 | -1
Oc1cccc(-c2nc3ncccn3c2Nc2ccccc2)c1 | 0 | -2 | 0 | 16 | nt | nt
C/C(=N\NC(=O)c1ccc(C(=O)N/N=C(\C)c2ccc(F)cc2)cc1)c1ccc(F)cc1 | 0 | -3 | 1 | 7 | nt | nt
COc1ccc(N2C(=O)CC(NC34CC5CC(CC(C5)C3)C4)C2=O)cc1 (stereo not drawn) | 0 | 8 | 5.5* | -8 | 0 | -5
O=C(O)CCC(NCC(O)Cn1c2ccccc2c2ccccc21)C(=O)O (stereo not drawn) | 0 | 2 | 5.6* | -16 | 2 | 16
O=CN1CCn2c3c(c(=O)c4cc(C5CCCCC5)ccc42)CCC31 (stereo not drawn) | 0 | -14 | 7.3* | 11 | 0 | -6
COc1ccc(Br)cc1/C=C1\N=C(c2cc(Br)ccc2OC)OC1=O | 0 | -10 | 0 | 13 | nt | nt
CC1CCC2(CC1)NC(=O)c1ccccc1N2 (stereo not drawn) | 0 | 2 | 0 | -4 | nt | nt
COc1cc(-c2cnc3ccc(NCc4cccs4)nn23)cc(OC)c1OC | 0 | -10 | 1 | -2 | nt | nt
CC(C)(C)C(=O)N1CCc2nc3ccccn3c(=O)c2C1 | 0 | 3 | 6.8* | -4 | 0 | -5
SMILES | FBW7 activator | TEAD-YAP inh | GPR151 activ | MITF primary | GPR151 conf act | GPR119 ag
CCOc1ccc(N=Cc2c(O)n(CC)c(=S)[nH]c2=O)cc1 | 0 | 0 | 6.0* | -4 | 0 | -2
Cc1cccc(N(CC(=O)NCc2ccccc2)C(=O)CCC(=O)Nc2cc(C)ccn2)c1 | 0 | -6 | 0 | -4 | nt | nt
O=C1CCC(CCNCc2ccccc2)N1CC(c1ccccn1)N1CCOCC1 (stereo not drawn) | 0 | 0 | 0 | 5 | nt | nt
C=CCN(C)C(=O)c1c(C(F)(F)F)nc2ccc(C)cn12 | 0 | 6 | -1 | -5 | nt | nt
COc1ccc2cc(C(=O)Nc3ccccc3C)c(=N)oc2c1 | 0 | -40 | 5.0* | 11 | 0 | -7
CCCN(CCC)S(=O)(=O)c1cccc(-c2cn3cc(C)ccc3n2)c1 | 0 | -2 | -2 | 2 | nt | nt
COc1ccccc1OC(C)C(=O)NC1CCCCC1 (stereo not drawn) | 0 | -4 | 6.4* | -12 | -1 | -7
